In PubChem BioAssay AID504895 (National Center for Advancing Translational Sciences (NCATS), 2011):
Inconclusive results are not listed. Where a call stands in place of a potency, no number is given. Active and inactive are the calls of the source. Calls come from the whole dose curve; as a rule, active = well fitted curve in the direction sought with a large enough effect; inconclusive = small, poorly fitted or top-dose-only effect, or another doubt; inactive = no such curve, though single readings can be large or run the other way.

Biological target: Protein phosphatase EYA2 (Homo sapiens) (UniProt O00167)
Test: Inhibitors of Eya2ED: Hit Confirmation in Primary Screen
Conditions: Recombinant Eya2ED, OMFP fluorescence phosphatase assay; series mostly up to 76.9 µM
How it was run: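 Eya2 (dispensed at 0.2 uM) was preincubated 10 min at ambient with compound in 50 mM HEPES pH 7.5, 50 mM NaCl, 5 uM MgCl2, 0.05% BSA, 1 mM DTT. OMFP (dispensed at 50 uM) was then added, and fluorescence (ex 485/em 525 nm) was read after 10 min. Retested as 12-point titrations; EGTA control.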

Sequence of Protein phosphatase EYA2 (Homo sapiens) (O00167 whole entry, looked up): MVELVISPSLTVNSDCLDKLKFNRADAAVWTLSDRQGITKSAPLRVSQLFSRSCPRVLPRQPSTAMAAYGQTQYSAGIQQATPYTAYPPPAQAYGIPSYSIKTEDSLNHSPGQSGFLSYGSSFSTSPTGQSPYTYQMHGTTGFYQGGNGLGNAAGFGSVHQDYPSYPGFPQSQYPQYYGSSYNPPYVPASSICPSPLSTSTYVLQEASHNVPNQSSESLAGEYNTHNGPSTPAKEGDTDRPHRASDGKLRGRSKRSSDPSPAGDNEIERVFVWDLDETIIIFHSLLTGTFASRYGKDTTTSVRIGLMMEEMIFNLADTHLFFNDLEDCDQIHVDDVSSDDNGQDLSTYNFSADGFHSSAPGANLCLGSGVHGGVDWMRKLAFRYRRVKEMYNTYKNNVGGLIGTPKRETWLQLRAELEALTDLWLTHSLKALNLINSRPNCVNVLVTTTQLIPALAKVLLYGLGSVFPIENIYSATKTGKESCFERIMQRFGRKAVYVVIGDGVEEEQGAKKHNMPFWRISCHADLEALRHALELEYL

Row | SMILES | Potency
1 | O=C(COC(=O)c1ccccc1Nc1cccc(C(F)(F)F)c1)NCc1ccco1 | inactive
2 | Cn1c(N)c(C(=O)CSc2nnc(C3CC3)n2-c2ccccc2)c(=O)[nH]c1=O | inactive
3 | O=C(CSc1c2c(nc3cc(Cl)ccc13)CCCC2)NCc1ccco1 | inactive
4 | O=C(N/N=C/c1ccc(Sc2nc3ccccc3[nH]2)o1)c1ccncc1 | inactive
5 | O=C(COC(=O)c1cccnc1Cl)Nc1cc(S(=O)(=O)N2CCCCCC2)ccc1Cl | inactive
6 | Cc1cc(C)n(C(=O)COc2ccccc2[N+](=O)[O-])n1 | inactive
7 | O=C(CCCC(=O)N(CC(=O)NC1CCCCC1)c1ccccc1F)Nc1ccccn1 | inactive
8 | COc1ccccc1N1C(=O)C2C3C=CC(C3)C2C1=O (configuration not stated) | inactive
9 | Cc1c(NS(=O)(=O)c2ccc(N)cc2)c(=O)n(-c2ccccc2)n1C | inactive
10 | Cc1ccc(Nc2nc(N)nc(CSc3ncccn3)n2)cc1 | inactive
11 | CN(CCCC(=O)N1CCN(c2ncccn2)CC1)S(=O)(=O)c1ccc(F)cc1 | inactive
12 | Cc1ccc2c(c1)CCCN2C(=O)c1cccs1 | inactive
